From PubChem BioAssay (NCI)
About 79,000 compounds went through this panel and 15% of them were active in at least one assay; those are over-represented in the sample as a whole. A number with no mark means an inactive call. Active and inactive are the calls of the source. Rule as the data show it: active = growth inhibition above about 70%; inactive = the rest.

Assays:
[1] = NCI Yeast Anticancer Drug Screen. Data for the rad50 strain (AID 155);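 also: 0% = growth of vehicle-only cultures of the same strain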; details: S. cerevisiae rad50 strain growth inhibition; at 50.0 µM; stronger effect = higher value
Summary of the method: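 Cells are treated with compound, grown, and their growth is then scored against vehicle-only cultures of the same repair-deficient yeast strain.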

[2] = NCI Yeast Anticancer Drug Screen. Data for the mec2-1 strain (AID 157); details: S. cerevisiae mec2-1 strain, at 50.0 µM, stronger effect = higher value
Summary of the method: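 mec2-1 yeast strain, carrying an alteration in DNA damage repair or cell cycle control, was exposed to compounds; growth inhibition was measured relative to vehicle-treated controls.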

[3] = NCI Yeast Anticancer Drug Screen. Data for the sgs1 mgt1 strain (AID 161);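 also: 0% = growth of cultures given vehicle only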; details: S. cerevisiae sgs1 mgt1 strain, at 50.0 µM, stronger effect = higher value
Summary of the method: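 Yeast cells carrying a defined DNA-repair defect were exposed to test compounds. Growth inhibition was measured relative to vehicle-treated controls.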

[4] = NCI Yeast Anticancer Drug Screen. Data for the cln2 rad14 strain (AID 165);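 also: 0% = growth equal to vehicle treated cultures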; details: S. cerevisiae cln2 rad14 strain, at 50.0 µM, stronger effect = higher value
Summary of the method: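 Yeast carrying cln2 and rad14 alterations (cell cycle control and DNA damage repair) were exposed to compounds. Growth inhibition was measured against vehicle-treated controls.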

[5] = NCI Yeast Anticancer Drug Screen. Data for the bub3 strain (AID 167); details: S. cerevisiae bub3 mutant strain, at 50.0 µM, stronger effect = higher value
Summary of the method: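 Part of a panel of yeast mutants defective in DNA damage repair or cell cycle regulation. Each strain is grown with compound, and inhibition is calculated relative to solvent-treated cultures.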

[6] = NCI Yeast Anticancer Drug Screen. Data for the mlh1 rad18 strain (AID 175); details: S. cerevisiae mlh1 rad18 strain growth inhibition; at 50.0 µM; stronger effect = higher value
Summary of the method: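 Growth inhibition of the yeast strain was measured after compound exposure and expressed relative to vehicle-treated controls. The strain carries defined defects in DNA damage repair.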

| Compound | growth inhibition [1] | growth inhibition [2] | growth inhibition [3] | growth inhibition [4] | growth inhibition [5] | growth inhibition [6] |
| --- | --- | --- | --- | --- | --- | --- |
| CO/N=C1\CC(NC(=O)CNC(=O)OC(C)(C)C)c2ccsc21 (stereo unspecified) | 1.45% | 5.9% | 6.6% | 4.3% | -1.7% | 28.4% |
| CC(Nc1cccc(Cl)c1)S(=O)(=O)O (stereo unspecified) | 8.05% | 5.7% | -8% | 26.4% | 2% | -0.25% |
| CC1(C)OC2OC(C3CC3)C(OCc3ccccc3)C2O1 (stereo unspecified) | -4.35% | -1.05% | -7.55% | -16% | -10.7% | -6.5% |
| N#Cc1ccccc1CC(O)(c1ccccc1)c1ccccc1 | 36.5% | -5.85% | -7.75% | 13.7% | -10.2% | 9.8% |
| CC(=O)NC1C(OCc2ccccc2)OC(CO)C(O)C1OCc1ccccc1 (stereo unspecified) | 27.3% | -18.2% | 15.6% | -24.1% | -2.9% | -11.8% |
| CC1(O)CCCCCCC1 | 0.85% | -3.6% | 26.6% | 0.7% | 7.9% | 7.8% |
| CN(CC1CCCCC1=O)CC1CCCCC1=O (stereo unspecified) | 8.65% | 10.2% | -11.1% | -8.8% | 19% | -3.55% |
| O=C(CC(=O)CC(O)(C(F)(F)F)C(F)(F)F)CC(O)(C(F)(F)F)C(F)(F)F | 73.1% (active) | 65.1% | 79.8% (active) | 59% | 55.9% | 78.2% (active) |
| COc1ccc(CN(C)C)c(C(O)c2ccccc2)c1 (stereo unspecified) | 9.2% | -1.75% | 0.7% | 7.6% | 9.5% | 13.2% |
| COc1cccc2c(Cl)c3ccc(Cl)cc3nc12 | 11.4% | 5.25% | 0.8% | -39.1% | -18.9% | 15.8% |
| COC(=O)C1CCC(=O)N1C(c1ccc(OC)cc1)c1ccc2c(c1)OCO2 (stereo unspecified) | -0.1% | 20.9% | 11.1% | 11.7% | 31.5% | 34% |
| O=C1C(SCCO)=C(SCCO)C(=O)c2[nH]cnc21 | 13.8% | -10.4% | 6.5% | -0.85% | 6.8% | 4.15% |
| NCCN.O=C([O-])CN1CCOCC1.[OH-].[Pt+4] | 8.9% | -5.25% | -29.9% | -17.9% | -13.7% | -19.9% |
| CN(C)Cc1ccc2ccccc2c1CC(O)(c1ccccc1)c1ccccc1 | 26.3% | -2.05% | 9.55% | 2.25% | 0.85% | 7.35% |
| CCOC(=O)C(NC(=O)C(CCCCNP(=O)(OCC)OCC)NC(=O)C(C)NC(C)=O)C(C)C (stereo unspecified) | -10.7% | -10.4% | -8.4% | -25.6% | -1.35% | 3.75% |
| COC1=CC(=C(\C#N)c2ccccc2)/C=CC/1=N/O | 40.2% | 39% | 46.6% | -2% | 64.5% | 46.8% |
| c1ccc2c(c1)SCCCSCCSCCCS2 | -15.2% | -0.65% | 8.1% | 5.05% | 20.6% | 2.6% |
| C[N+](C)(C)CC(=O)N/N=C/c1oc(-c2cccc([N+](=O)[O-])c2)c(-c2cccc([N+](=O)[O-])c2)c1[N+](=O)[O-] | 19.4% | 11.7% | 11.8% | 16.3% | -19% | 3.35% |
| COC(=O)CCc1ccc(CCC(=O)OC)cc1 | -14.8% | -37.1% | -1.5% | 4.2% | -11.2% | 9.7% |
| c1cncc(CNc2ncn[nH]2)c1 | -2.5% | 8.3% | -24.1% | -50.3% | -24.9% | -29.8% |
| c1ccc(-n2nnc3c2CCCC3)cc1 | -3.2% | -1.6% | -6.1% | -23.8% | -25.6% | -1.65% |
